Source: PubChem BioAssay AID434970 (Sanford-Burnham Center for Chemical Genomics, 2010)
Screen size: about 11,000 compounds; about 310 (2.8%) were called active. The sample holds actives, similar compounds and a random draw of the others, so the mix is not that of the screen. Cut-off read from the data, not from the text of the source: active = activity change below about -85%; inactive = the rest.

tested on: intestinal alkaline phosphatase [Mus musculus]; assay: activators of mouse IAP, confirmation, biochemical, luminescence, single concentration (AID 434970); conditions: purified mouse IAP, CDP-Star luminescence, 30 min, at 10 µM; activation factor: measured here: IAP activation factor, stronger effect = higher value; activity change, negative = activation: stronger effect = lower value

Row | SMILES | activation factor | activity change, negative = activation
1 | Cc1ccc2c(Cl)c(C(=O)Nc3cc(C)on3)sc2c1 | 0.873 | 12.6% (inactive)
2 | COc1cc(-c2nnc3n2N=C(c2ccccc2)CS3)cc(OC)c1OC | 0.996 | 0.4% (inactive)
3 | O=C(c1cccs1)n1nc(-c2ccccc2)nc1NCc1ccco1 | 0.857 | 14.4% (inactive)
4 | COc1ccc(-c2noc(CCCC(=O)NCCc3ccccc3)n2)cc1OC | 0.998 | 0.25% (inactive)
5 | C#CCOCCOCCOCCNc1nc(N2CCN(C(=O)CCCCCCCCCCNC(=O)[C@H](CCCCN)n3cc(CCO)nn3)CC2)nc(N2CCN(C(=O)CCCCCCCCCCNC(=O)[C@H](CCCN=C(N)N)n3cc(C[C@@H](C)CC)nn3)CC2)n1 | 3.04 | -204% (active)
6 | COc1ccc(NC(=O)NCc2ccncc2)cc1 | 1.01 | -0.85% (inactive)
7 | O=C(NCc1ccncc1)c1nnc(Cc2c(F)cccc2Cl)o1 | 0.951 | 4.9% (inactive)
8 | COc1ccc(NC(=O)Nc2ccc3c(c2)C(=O)N([C@H](C)CO)C[C@H](C)[C@@H](CN(C)C(=O)Nc2ccc(C(F)(F)F)cc2)O3)cc1 | 1.69 | -68.8% (inactive)
9 | CCN(CC)S(=O)(=O)c1cccc(NC(=O)Nc2cccc(C(F)(F)F)c2)c1 | 4.57 | -357% (active)
10 | CCn1cc(CN2CCC(C(=O)Nc3cccc(-c4cccc(Cl)c4)c3)CC2)c(C)n1 | 4.96 | -396% (active)
11 | Cc1onc(-c2ccccc2)c1C(=O)Nc1ccnn1C1CCCCC1 | 0.923 | 7.65% (inactive)
12 | CCCCOC(=O)c1ccc(NC(=O)Nc2ccc(OC)c(OC)c2)cc1 | 1.64 | -63.5% (inactive)
13 | S=C(Nc1ccc(Br)cc1)NC1CCCCC1 | 1.71 | -70.7% (inactive)
14 | FC(F)Sc1ccc(NC(=S)NC2CCCC2)cc1 | 1.23 | -22.6% (inactive)
15 | Cc1ccc(Cl)cc1NC(=S)NCCCSC1CCCCC1 | 1.29 | -28.8% (inactive)
16 | O=C(NCC(=O)N(CC1CCCO1)C1(C(=O)NC2CCCC2)CCCCC1)c1ccccc1 (centres undefined) | 1.03 | -3.2% (inactive)
17 | CCCOc1ccc(C(=O)NCCO)cc1 | 1.01 | -1.1% (inactive)
18 | CCCCC1=CC2=C(c3ccco3)C(=O)C(C)(OC(=O)c3ccc(OC)cc3)C(=O)C2=CN1Cc1ccc2c(c1)OCO2 (centres undefined) | 0.503 | 49.7% (inactive)
19 | Cc1noc(C)c1S(=O)(=O)N1CCC(C(=O)NCCN2CCC(C)CC2)CC1 | 1.01 | -1.4% (inactive)
20 | Cn1nnnc1SCC(=O)N1CCN(c2ccc(Cl)cc2)CC1 | 1.06 | -5.85% (inactive)
21 | S=C(NCCNCc1ccccc1)NC1CCCCC1 | 1.18 | -18% (inactive)
22 | Cc1cc(C)cc(NC2=NC3(CCCCC3)N=C(N)N2)c1 | 3.22 | -222% (active)
